High-throughput results deposited in PubChem by National Center for Advancing Translational Sciences (NCATS).
Only some compounds are listed: those with a hit (about 15% of all), similar ones and a draw of the others.
HCMV inh: blocks human cytomegalovirus replication. HFF cells, HCMV-luciferase reporter, 72 h; stronger effect = lower value. activity change, negative = inhibition, % at 57.5 µM. actives 4.5% (n = 410,000); in the data active means activity change below about -60%; inconclusive means no clear call, values can overlap the other calls; inactive means above about -39%
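Human foreskin fibroblasts infected with luciferase-reporter HCMV at MOI 1 PFU/cell, compounds at two doses. Luciferase measured 72 h post infection; normalized to buffer-only basal and Salinomycin (10uM) controls.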
Pf growth 48h: P. falciparum growth inhibition at 48 hours (one generation) | actives 5.9% (n = 310,000) | P. falciparum luciferase growth in erythrocytes, 48 h | AID 504832 | Potency, µM (highest dose often 28.7 µM), most hits filed as inhibitors
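Luciferase-expressing parasites in RBCs, 2% Hct / 0.1% parasitemia final; RPMI 1640 + 0.5% Albumax; 37 C, 5% CO2, one generation; luminescence read-out, lower signal = inhibition.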
Pf growth 96h: inhibits malaria parasite growth, 96 h; AID 504834; Potency, µM (highest dose often 28.7 µM), actives largely listed as inhibitors; actives 6.9% (n = 320,000); P. falciparum luciferase reporter growth, 96 h
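Plates of compound plus infected erythrocytes (2% hematocrit, 0.05% parasitemia final) incubate 96 hours, 37 C, 5% CO2. Detection reagent added; reduced luminescence from the parasites' luciferase reporter flags inhibition.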
SARS PLpro yeast: SARS-CoV PLP inhibition in yeast | S. cerevisiae expressing SARS-CoV PLpro, growth rescue | Potency, µM (titrated, usually from 32.9 µM), actives largely listed as activators | actives 0.19% (n = 330,000) | AID 485353; calls by dose curve; further: nearly all actives have a fitted effect of over 55% in size
Sm TGR inh: blocks Schistosoma mansoni thioredoxin glutathione reductase | Q962Y6 | purified TGR, DTNB reduction, TNB absorbance 405 nm | Potency, µM (top dose mostly 114 µM), usual class: inhibitors | actives 3% (n = 360,000) | AID 485364; further: nearly all actives have a fitted effect of over 60% in size
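TGR 20 nM + NADPH 100 uM (dispensed conc.), cpd preinc 15 min RT; start with NADPH (500 uM addition) then DTNB (15 mM addition). Kinetic TNB absorbance, 405 nm filter. Four-parameter Hill fit across titration.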
HCV inhibitor: HCV inhibition; Huh7.5.1 HCVcc-Cre infection, luciferase reporter, 44 h; Potency, µM (doses to about 41.8 µM), hits mostly inhibitors; actives 3.4% (n = 340,000); AID 651820
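A cell-based infection assay in which seeded cells (1,000 per well) receive test compound after 4 h, are inoculated with HCVcc-Cre at approximately 0.5 moi, and are incubated 44 h before luminescence detection.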
Of the large screens only hits and unclear results are named; the others gave an inactive call. Unless noted, the call rests on the fitted dose curve; in most records, active means well fitted curve in the direction sought with a large enough effect; inconclusive means small, poorly fitted or top-dose-only effect, or another doubt; inactive means no such curve, though single readings can be large; an effect the other way counts as inactive or inconclusive.

Cc1ccc(NC(=O)COC(=O)c2ccccc2-c2nc3ccccc3s2)c(C)c1	HCMV inh -68
CCC(=NCCCN(CC)CC)c1c(O)n(C2CCCCC2)c(=O)[nH]c1=O	none
CCOC(=O)c1ccc(S(=O)(=O)N2CCN(C3CC(=O)N(c4ccccc4C(F)(F)F)C3=O)CC2)cc1 (centres undefined)	Pf growth 48h 13µM, Pf growth 96h 12µM
CC(/C=N/NC(=O)c1nnn(-c2nonc2N)c1C(C)C)=C\c1ccccc1	HCV inhibitor 10µM
CCC(C)NC(=O)[C@H](CSCc1ccccc1)N1Cc2ccccc2C1=O (some centres undefined)	HCMV inh inconclusive, Pf growth 96h 10µM
O=C(c1ccccc1Oc1ccccc1)N1CCN(c2ccccc2)CC1	HCMV inh inconclusive, Pf growth 48h inconclusive, Pf growth 96h 15µM
Cc1[nH]c2ccccc2c1C(=O)NS(=O)(=O)Nc1ccc(F)cc1	Pf growth 48h inconclusive
COc1ccc(CN2CC(C(=O)NCc3cccc(OC)c3)CC2=O)cc1 (centres undefined)	HCMV inh -105
Cn1cnc(S(=O)(=O)N2CCCCC2c2cc(C(=O)Nc3cccc4c3CCCC4)no2)c1 (centres undefined)	none (no result: Pf growth 48h, Pf growth 96h, SARS PLpro yeast, Sm TGR inh, HCV inhibitor)
Cc1ncoc1C(=O)N1CCc2c([nH]c3ccccc23)C1C(C)(C)C (centres undefined)	Pf growth 48h inconclusive, Pf growth 96h inconclusive
OCCC1CN(Cc2ccc3cc(Cl)ccc3n2)CCN1Cc1ccsc1 (centres undefined)	Pf growth 48h inconclusive, Pf growth 96h 5.2µM, Sm TGR inh 35µM, HCV inhibitor inconclusive
Cc1cccc(OCCCC(=O)NCc2ccco2)c1	Pf growth 48h inconclusive, Pf growth 96h inconclusive, Sm TGR inh inconclusive
Cc1ccc(C)c(OCC(=O)Nc2ccc(S(=O)(=O)Nc3onc(C)c3C)cc2)c1C	none (no result: Pf growth 48h, Pf growth 96h, SARS PLpro yeast, HCV inhibitor)
CC(C)c1onc(C(=O)N2CCN(c3ccc(F)cc3)CC2)c1[N+](=O)[O-]	Pf growth 48h inconclusive, Pf growth 96h inconclusive (no result: HCMV inh)
CC(C)Oc1ccc(CNC(=O)c2ccc3nc(Cc4ccccc4)oc3c2)cc1	none (no result: Pf growth 48h, Pf growth 96h, SARS PLpro yeast, HCV inhibitor)
COc1ccc(/C=N/Nc2cc(C)nc(N)n2)cc1	Pf growth 48h 9.3µM
CCN(CC(=O)NC1CCS(=O)(=O)C1)Cc1nc2c(Br)cc(Br)cc2c(=O)[nH]1 (centres undefined)	none
O=C(NCc1ccco1)c1cc2cc(Br)ccc2o1	HCMV inh inconclusive, Pf growth 96h inconclusive
Cc1ccc(-n2nc(C)c3c2OC(N)=C(C#N)C3c2ccoc2)cc1 (centres undefined)	Sm TGR inh inconclusive (no result: Pf growth 48h, Pf growth 96h)
COc1ccc(CNC(=O)c2ccccc2[N+](=O)[O-])cc1	HCMV inh -108
COc1ccc2c(CC(=O)Nc3ncc(C)s3)coc2c1	HCMV inh -77, HCV inhibitor inconclusive
COc1cc(/C=N\NC(=O)CN2CCOCC2)ccc1OCC(=O)Nc1ccc(C)c(C)c1	Pf growth 48h inconclusive, Pf growth 96h 9.3µM, Sm TGR inh 89µM
CCCCNC(=O)C(C)(C)n1cc(NC(=O)c2cc(C)oc2C)cn1	none (no result: Pf growth 48h, Pf growth 96h, SARS PLpro yeast, Sm TGR inh, HCV inhibitor)
CCN(Cc1nc2ccccc2c(=O)[nH]1)C(=O)C1CC(=O)N(c2cccc3ccccc23)C1 (centres undefined)	Pf growth 48h 10.4µM, Pf growth 96h inconclusive
Cc1ccc(NC(=O)c2cc(-c3ccccc3)nn2-c2ccccc2)cc1	Pf growth 96h 10.4µM, HCV inhibitor inconclusive
Cc1cccc(N(CC(=O)NCCc2ccccc2)C(=O)CCC(=O)Nc2ccccn2)c1C	none
CN(c1ccccc1)c1nc(N)c([N+](=O)[O-])c(N2CCOCC2)n1	none
COC(=O)c1ccc2c(=O)n(CCCN3CCOCC3)c(=S)[nH]c2c1	none
CCOC(=O)C1CCCN(C(=O)c2cc(F)ccc2C)CC1 (centres undefined)	none (no result: Pf growth 48h, Pf growth 96h, SARS PLpro yeast, Sm TGR inh, HCV inhibitor)
O=C(CCSCc1cccc(Cl)c1)NCCc1ccccc1	Pf growth 96h inconclusive
CC1CCCCN1C(=O)COC(=O)/C=C/c1ccc2ccccc2n1 (centres undefined)	HCMV inh -84, Pf growth 96h inconclusive
Cc1ccc(NC(=O)c2ccco2)c(NC(=O)COc2ccccc2)c1	none
CCCc1cc(SCC(=O)Nc2c(C)n(C)n(-c3ccccc3)c2=O)n2c(nc3ccccc32)c1C#N	Pf growth 96h inconclusive, Sm TGR inh 1.8µM (no result: Pf growth 48h)
CC1CCN(S(=O)(=O)CCNC(=O)c2ccccc2)CC1	Pf growth 48h inconclusive
COCC1CCN(C(=O)C2CCN(c3nc(-c4ccccc4)nc4c3CCC4)CC2)C1 (centres undefined)	Pf growth 48h 7.4µM, Pf growth 96h inconclusive, HCV inhibitor inconclusive
Cc1ccc2c(=O)cc(C(=O)Nc3nc4ccc(Cl)cc4s3)oc2c1C	none (no result: Pf growth 48h, Pf growth 96h, SARS PLpro yeast, HCV inhibitor)
O=C(O)c1ccc2c(c1)SC1=NS(=O)(=O)CCN12	none
CC(C)C(=O)Nc1ccc(N2CCCC2)c(Cl)c1	none
Cc1nc(N)nc(N)c1-c1ccc(Cl)c(Cl)c1	HCMV inh -97.6, HCV inhibitor inconclusive (no result: Pf growth 48h, Pf growth 96h, SARS PLpro yeast, Sm TGR inh)
O=C(OCc1ccc([N+](=O)[O-])cc1)c1cc(=O)c2ccccc2o1	none
CSc1nc(NCc2ccco2)c2c3c(sc2n1)CN(C)CC3	Pf growth 48h 2.9µM (no result: HCMV inh, HCV inhibitor)
CCC(Cc1ccccc1)NC(=O)Cn1ncc2c3ccccc3n(Cc3ccccc3)c2c1=O (centres undefined)	HCMV inh -99 (no result: Pf growth 48h, Pf growth 96h, SARS PLpro yeast, HCV inhibitor)
Cc1nn(CCC(=O)O)c2nc(-c3cccnc3)cc(C(F)(F)F)c12	Pf growth 96h inconclusive, HCV inhibitor inconclusive
O=C(Nc1ccc2c(c1)CCC2)c1cccc(S(=O)(=O)N2CCN(c3ccccc3)CC2)c1	Pf growth 96h inconclusive, HCV inhibitor 0.562µM (no result: Pf growth 48h)
O=C(NCc1ccc(F)cc1)c1cc(-c2ccc(Cl)cc2)n[nH]1	none (no result: Pf growth 48h, Pf growth 96h, SARS PLpro yeast, HCV inhibitor)
CN1/C(=C\C(=O)c2ccco2)c2ccccc2CC1(C)C	Pf growth 96h 9.3µM
CCOC(=O)Cc1csc(NC(=O)C(NC(=O)C2CCC(C)CC2)C(C)C)n1 (centres undefined)	HCV inhibitor inconclusive
CCn1ncc([C@@H]2C[C@H]3CN(Cc4cccc(Cl)c4)C(=O)[C@]34CCCN24)c1C	Pf growth 48h inconclusive
COc1cccc(C(=O)NCCN2CCC(n3c(=O)[nH]c4ccccc43)CC2)c1	none (no result: Pf growth 48h, Pf growth 96h, SARS PLpro yeast, Sm TGR inh, HCV inhibitor)
COc1cccc(CNC(=O)CCC2CCCN(C3CCOCC3)C2)c1 (centres undefined)	Pf growth 96h inconclusive, Sm TGR inh 4.5µM (no result: HCMV inh)
COc1ccc(CCNC(=O)c2c(O)c3ccccc3[nH]c2=O)cc1	none
